# Laboratory results from PubChem BioAssay AID1851 (National Center for Advancing Translational Sciences (NCATS), 2009).
# Among all 16,000 compounds or so, about 5,700 (36%) were called active. Not shown: some 24% with an inconclusive outcome. Some of the results follow. Values without a mark were called inactive. The call rests on the fitted dose curve; in most records, active means well fitted curve in the direction sought with a large enough effect; inconclusive means small, poorly fitted or top-dose-only effect, or effect the other way; inactive means no such curve, though single readings can be large or run the other way.
# Biological target: Cytochrome P450 1A2 (Homo sapiens) (UniProt P05177)
# Test: Cytochrome panel assay with activity outcomes
# Conditions: recombinant CYP, pro-luciferin dealkylation, luminescence, p450-cyp1a2; series mostly up to 57.1 µM; activity, negative = inhibition: at the top concentration
# On the % scale 0 is the no-effect control and ±100 the full control effect.
# Sequence of Cytochrome P450 1A2 (Homo sapiens) (P05177 whole entry, looked up): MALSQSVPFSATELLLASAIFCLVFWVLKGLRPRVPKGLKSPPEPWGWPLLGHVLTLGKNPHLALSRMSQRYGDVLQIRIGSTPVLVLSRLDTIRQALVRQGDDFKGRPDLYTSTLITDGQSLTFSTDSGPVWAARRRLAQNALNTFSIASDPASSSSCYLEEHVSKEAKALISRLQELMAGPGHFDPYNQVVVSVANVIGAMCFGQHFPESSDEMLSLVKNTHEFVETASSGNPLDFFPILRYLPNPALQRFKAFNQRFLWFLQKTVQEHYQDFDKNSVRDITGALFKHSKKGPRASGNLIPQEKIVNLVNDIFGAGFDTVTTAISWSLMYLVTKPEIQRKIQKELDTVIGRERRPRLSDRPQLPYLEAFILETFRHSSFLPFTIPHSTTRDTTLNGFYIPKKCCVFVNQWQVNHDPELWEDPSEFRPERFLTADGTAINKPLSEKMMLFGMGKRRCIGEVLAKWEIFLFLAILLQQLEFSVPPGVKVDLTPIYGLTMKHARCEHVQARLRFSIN
Structure (SMILES),"activity, negative = inhibition",AC50
CCCCOc1ccc(-c2nnn(CC(=O)c3c[nH]c4ccccc34)n2)cc1,9.73%,–
CC[C@H](Cc1c(I)cc(I)c(N)c1I)C(=O)O,–,12.6 µM (active)
O=C(OCc1nc2ccccc2s1)c1ccc(Br)s1,–,3.16 µM (active)
CCn1c(CCCc2nc3c([nH]2)c(=O)n(C)c(=O)n3C)nc2c1c(=O)n(C)c(=O)n2C,-16.7% [at 2.29 µM],–
COc1ccccc1NC(=S)NNC(=O)c1c(Cl)c(C)nn1C,-12.1%,–
O=C(NNC(=S)Nc1ccccc1)c1ccco1,0.324%,–
CCOc1nc(NCCc2ccc(OC)c(OC)c2)nc(NC(C)(C)CO)n1,–,5.01 µM (active)
Nc1nc(SCc2ccc([N+](=O)[O-])cc2)c2ncn([C@@H]3O[C@@H](CO)[C@@H](O)[C@H]3O)c2n1,-8.58%,–
CC(C)c1nnc(NC(=O)c2sc3ccccc3c2Cl)s1,–,10 µM (active)
CCc1c2c(nc3c(C(C)C)cccc13)-c1cccc(=O)n1C2,–,0.398 µM (active)
C[C@H]1CN(CCO)CCN1c1ccccc1,-18.4% [at 11.4 µM],–
C[N+]1(CCC(=O)c2ccco2)CC2CCC(CC2)C1 (stereo unspecified),-10.2% [at 11.4 µM],–
O=C(CC(=O)NN=C1CCCC1)NCCc1ccccc1,-25.7%,–
CN(C)c1ncc2nc(CCc3ccccc3)c(=O)n(Cc3cccs3)c2n1,–,1.58 µM (active)
NC(N)=NC(N)=Nc1ccc(S(=O)(=O)O)cc1,-8.09% [at 11.4 µM],–
Cc1nc2cc(NC(=O)CSc3nc4c(C)cccc4cc3C#N)ccc2s1,–,2.82 µM (active)
COc1cc(/C=C2/C(=N)N3C=CSC3=NC2=O)ccc1OCCCOc1c(C)cccc1C,–,3.55 µM (active)
c1cncc(-c2cc(-n3ccnc3)ncn2)c1,–,0.1 µM (active)
CCNc1ncc2nc(-c3ccc(Cl)cc3)c(=O)n(Cc3cccc(OC)c3)c2n1,-13.6%,–
COc1ccc(/C=N/NC(N)=S)cc1OC(=O)c1cccc2ccccc12,–,1.58 µM (active)
Cc1ccc(N2C(=O)C(Cl)=C(NCc3ccccc3)C2=O)c(C)c1,–,11.2 µM (active)
COc1cccc(-c2cc(NCc3ccc(OC)cc3OC)ncn2)c1,–,2 µM (active)
CCN(CC)S(=O)(=O)c1cccc(C(=O)N[C@H](C(=O)OCC(=O)NC(=O)NC)C(C)C)c1,0.134%,–
O=C(O)c1ccc([N+](=O)[O-])c(P(=O)(O)O)c1,-9.8% [at 11.4 µM],–

Structure (SMILES),"activity, negative = inhibition",AC50
Cc1ccccc1C(=O)NC(=S)NCC(=O)c1ccccc1,–,10 µM (active)
CC1=Nc2ccccc2/C1=C\c1nc(-c2ccc(C(F)(F)F)cc2)oc1O,–,0.891 µM (active)
Cc1noc2ncnc(Oc3ccc4ccccc4c3)c12,–,8.91 µM (active)
O=[N+]([O-])c1cccnc1NCCNc1ncc(C(F)(F)F)cc1Cl,–,2 µM (active)
COc1ccccc1-c1ccc2ncnc(NCc3ccccc3)c2c1,–,2 µM (active)
O=C(NCCCN1CCOCC1)c1cc(C(=O)C2CC2)c[nH]1,–,17.8 µM (active)
Cc1cnn(-c2cc(N/N=C/c3ccccc3)ncn2)c1,–,2 µM (active)
COc1ccc(-n2c(C)nn(C)c2=O)cc1,-5.51%,–
CCOc1ccc(NC(=O)c2oc3ccccc3c2NC(=O)CC)cc1,–,2 µM (active)
CCC(=S)/C=C1\Sc2ccc3ccccc3c2N1CCCS(=O)(=O)O,-13.1%,–
CN1CCC2(CC1)CCN(C(=O)c1ccncc1)CC2,0.859%,–
COc1ccccc1CC(=O)Nc1cc2oc3ccccc3c2cc1OC,–,1 µM (active)
CCCC(=O)Nc1ccc(C(=O)Nc2cc(C(F)(F)F)ccc2Cl)cc1,-21.8%,–
Cc1ccc(/C=C2\OC(=O)c3ccccc32)cc1,–,0.794 µM (active)
O=C(Nc1ccc(Cl)cc1)OCc1cc(-c2ccccc2)on1,–,2.24 µM (active)
COCC(=O)N1CCC2(CCCN(Cc3nccs3)C2)CC1,2.83%,–
C#CCCCO/N=C1/C[C@@H](O)[C@@H](O)[C@@H]2[C@@H]3C(=O)N([C@@H](C)c4ccccc4)C(=O)[C@H]3CC[C@H]12,0.735% [at 11.4 µM],–
O=C(N/N=C1\CCCc2ccccc21)c1ccc([N+](=O)[O-])cc1Cl,–,15.8 µM (active)
COCCCNC(=O)/C=C/c1cccc(Cl)c1,–,6.31 µM (active)
NCCCCCCNS(=O)(=O)c1cccc2c(Cl)cccc12,–,7.94 µM (active)
COc1ccc(-n2c(=O)c(CCc3ccccc3)nc3cnc(OC)nc32)cc1,–,15.8 µM (active)
CCOC(=O)C1=C(C)NC2(O)c3ccccc3C(=O)C12O (stereo unspecified),–,20 µM (active)
O=C1c2ccccc2C(=O)N1C[C@]1(C(=O)O)NCCS1(=O)=O,-5.5% [at 2.29 µM],–
CCC(C)NS(=O)(=O)c1ccc(OCC(=O)NCC2CCCO2)cc1 (stereo unspecified),18.2%,–

Structure (SMILES),"activity, negative = inhibition",AC50
O=C(NCC1CCCO1)C1CCC(=O)N1CCc1ccccc1 (stereo unspecified),-5.31%,–
CCOCCCNC(=O)CCS(=O)(=O)Cc1ccc(C)cc1,-7.44%,–
CCC/C=C(\CCC)C(NP(=O)(c1ccccc1)c1ccccc1)c1ccc(C(F)(F)F)cc1 (stereo unspecified),-7.24%,–
O=C(NCCN1CCOCC1)c1nn2c(c1Cl)NC(c1ccccc1)CC2C(F)(F)F (stereo unspecified),0.473%,–
CCCC[C@@H]1C[C@H]1C(NC(=O)c1ccco1)c1ccc(-c2ccccc2)cc1 (stereo partly specified),–,5.01 µM (active)
CC(C)NC(=O)N1CCC2(CC1)CCN(C(=O)c1ccco1)CC2,-8.3%,–
COC(=O)[C@@H]1C[C@H]1[C@@H](NC(=O)c1cc(C)nn1C)c1ccccc1,–,15.8 µM (active)
Cc1ccccc1OC1C(=O)N(Cc2ccc3c(c2)OCO3)C1c1sccc1C (stereo unspecified),–,3.16 µM (active)
CCC(C)Nc1nc(OCC(F)(F)F)nc(OCC(F)(F)F)n1 (stereo unspecified),–,10 µM (active)
CCN1C(=O)[C@H]2[C@H]3[C@H](O)[C@H](O)C/C(=N/NC(=O)OCc4ccccc4)[C@H]3CC[C@@H]2C1=O,-7.29% [at 11.4 µM],–
CCCCn1c(SCC(N)=O)nc2ccc(N3CCOCC3)cc2c1=O,–,4.47 µM (active)
COc1ccc(CCNC(=O)c2nnn(CC(=O)Nc3ccccc3C)c2N)cc1OC,–,inactive
O=c1cc(CSc2ccccc2)[nH]c(=S)[nH]1,-15.1%,–
NC(=S)Nc1cccc2cccnc12,–,12.6 µM (active)
COCC(=O)N(C)c1nnc(-c2ccc([N+](=O)[O-])cc2)s1,–,3.16 µM (active)
c1cncc(-c2ccc3ncnc(NCCN4CCOCC4)c3c2)c1,–,1 µM (active)
COc1ccc(C(=O)NC(=S)NC(C)C)cc1Br,–,3.16 µM (active)
COc1ccccc1CN1CCC2(CC1)CCN(S(C)(=O)=O)CC2,17.5%,–
O=C(O)CCCc1ccc2ccc3ccccc3c2c1,–,2 µM (active)
COc1cccc(C(=O)N(Cc2ccccc2)Cc2cc3cc4c(cc3[nH]c2=O)OCCO4)c1,–,14.1 µM (active)
CN(Cc1ccco1)c1cc(-c2ccc3c(c2)OCO3)ncn1,–,0.501 µM (active)
O=C(NCCN1CCCC1)C1(S(=O)(=O)c2ccc(Cl)cc2)CC1,-19.8%,–
CCCC[C@@H]1CN2[C@H](c3ccc(Br)cc3)[C@H](C)CC[C@H]2C(=O)O1,3.25% [at 11.4 µM],–
O=c1c(-c2cccc(F)c2)nc2cncnc2n1C1CC1,–,1.58 µM (active)

Structure (SMILES),"activity, negative = inhibition",AC50
O=C(c1cc(C(F)(F)F)cc(C(F)(F)F)c1)N1CCC2(CCCN(Cc3nccs3)C2)CC1,9.76%,–
CC1(C)Oc2ccc(NC(=O)c3ccco3)cc2O1,–,5.01 µM (active)
C=CCNCCCCOc1c(Cl)cc(C)cc1Br,–,0.2 µM (active)
CC1(C)O[C@@H]2O[C@H]([C@H](O)CO/N=C3/[C@H]4O[C@@H]4[C@@H](O)[C@H]4[C@H]3CCn3c(=O)n(-c5ccccc5)c(=O)n34)[C@@H](O)[C@@H]2O1,-7.71% [at 11.4 µM],–
O=C(Nc1ccccc1C(=O)NCCc1ccccc1)c1ccco1,–,5.01 µM (active)
O=C(c1cccc(F)c1)N1CCC2(CCN(Cc3cc(C(F)(F)F)cc(C(F)(F)F)c3)CC2)CC1,-5.54%,–
CC(C)C[C@H](NC(=O)[C@@H](O)[C@H](N)Cc1ccccc1)C(=O)O,-28%,–
Cc1ccc(-c2cc(C(F)F)n3ncc(C(=O)Nc4c(C)nn(Cc5c(Cl)cccc5Cl)c4C)c3n2)cc1,-19.7%,–
O=S1(=O)C=C(Oc2ccc3ccccc3c2)c2ccccc21,–,1.26 µM (active)
Fc1ccc(C(OCCCc2cnc[nH]2)c2ccc(F)cc2)cc1,–,0.1 µM (active)
Clc1ccc(/C=N/Nc2nnc(-c3ncc[nH]3)c3ccccc23)cc1,–,0.2 µM (active)
Cc1sc(NC(=O)/C=C/c2ccc(C(C)C)cc2)c(C#N)c1C,-4.52%,–
Cc1nc2c(C)cccn2c1/C(O)=C1\C(=O)C(=O)N(CCN2CCOCC2)C1c1cccs1 (stereo unspecified),-19.4%,–
Cc1ccc(C(=O)C(OC(=O)CN2C(=O)c3ccccc3C2=O)c2ccccc2)cc1 (stereo unspecified),23%,–
Cc1cc(-c2ccc(/C=N/n3cnnc3)o2)c([N+](=O)[O-])cc1C,–,0.316 µM (active)
COC(=O)N1CCC[C@@]2(CCN(C(=O)Nc3ccc(OC)cc3)C2)C1,-2.89%,–
O=C(Nc1ccc([N+](=O)[O-])cc1Cl)c1cc(Cl)ccc1O,–,1.26 µM (active)
COc1cccc(C(c2c(C)[nH]n(-c3ccccc3)c2=O)c2c(C)[nH]n(-c3ccccc3)c2=O)c1O,–,7.08 µM (active)
CCOC(=O)/C(C#N)=C1/C=CN(C)C=N1,-5.3%,–
CCN=C(N)CSS(=O)(=O)O,-10.1% [at 11.4 µM],–
CCNc1ncc2nc(-c3cc(F)cc(F)c3)c(=O)n(Cc3cccs3)c2n1,–,5.01 µM (active)
CCN1C(=O)c2cccc3c(NC(=O)c4cccc(N5C(=O)CCC5=O)c4)ccc1c23,-15.9%,–
CC(=O)NCCNc1cc(-c2ccccc2CN(C)C)ncn1,-20.9%,–
Cc1nc2c(ccc3nc(NC(=O)c4ccc5c(c4)OCCO5)sc32)s1,–,3.16 µM (active)
